Screening results: PubChem BioAssay, National Center for Advancing Translational Sciences (NCATS)
TDP1 cell noCPT: qHTS for Inhibitors of human tyrosyl-DNA phosphodiesterase 1 (TDP1): qHTS in cells in absence of CPT; DT40 Tdp1-/- hTDP1 cells, no CPT, ATP luminescence, 48 h; Potency, µM (top dose mostly 46.2 µM), without a hit: top-dose activity change, negative = growth inhibition, hits mostly inhibitors; 15% of 420,000 active; AID 686978, 2013; note: potency is the fitted concentration of half-maximal effect; % is set by controls: 0 for no effect and ±100 for the full control effect; nearly all actives have a fitted effect of over 55% in size
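Chicken DT40 Tdp1-/- cells complemented with human TDP1, screened without camptothecin (DMSO vehicle only), 400 cells/well. Compounds pin-transferred, cells incubated at 37 °C for at least 48 hr. Growth read as ATP-dependent luminescence (CellTiter-Glo, 30 min at RT).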
TDP1 inh: blocks human tyrosyl-DNA phosphodiesterase 1 | AID 485290 | 0.28% of 350,000 active | Potency, µM (titrated, usually from 130 µM), for inactives: at the top dose activity change, negative = inhibition, hits mostly inhibitors | Q9NUW8 | recombinant TDP1, AlphaScreen DNA substrate cleavage; note: potency is the fitted concentration of half-maximal effect; % is set by controls: 0 for no effect and ±100 for the full control effect; nearly all actives have a fitted effect of over 40% in size
Target sequence (Q9NUW8 whole entry, looked up): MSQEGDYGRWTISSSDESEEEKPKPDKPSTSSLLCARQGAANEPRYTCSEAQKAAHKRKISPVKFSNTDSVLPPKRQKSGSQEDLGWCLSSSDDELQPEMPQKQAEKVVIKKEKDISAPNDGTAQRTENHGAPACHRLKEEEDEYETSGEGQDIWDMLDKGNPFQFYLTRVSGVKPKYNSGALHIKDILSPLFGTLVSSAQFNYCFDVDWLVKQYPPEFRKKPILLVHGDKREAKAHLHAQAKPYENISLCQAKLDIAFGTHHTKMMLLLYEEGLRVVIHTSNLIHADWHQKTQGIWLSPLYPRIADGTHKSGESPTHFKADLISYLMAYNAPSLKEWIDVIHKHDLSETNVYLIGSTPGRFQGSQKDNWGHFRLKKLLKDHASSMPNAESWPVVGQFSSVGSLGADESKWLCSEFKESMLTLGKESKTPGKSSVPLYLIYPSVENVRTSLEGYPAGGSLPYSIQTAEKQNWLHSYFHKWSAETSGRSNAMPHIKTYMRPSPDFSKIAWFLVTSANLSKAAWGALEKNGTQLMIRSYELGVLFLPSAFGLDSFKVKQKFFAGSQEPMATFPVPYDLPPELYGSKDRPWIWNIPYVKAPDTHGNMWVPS
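Steps: enzyme plus compound, 15 min RT; add biotin/phosphotyrosine-FITC oligonucleotide (15 nM final), react 5 min; add donor/acceptor beads (10 ug/ml final), 10 min; read AlphaScreen. Tdp1 at 1 nM final.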
HepG2 tox: counter-screen for TGF-b inhibitors: cytotoxicity in HepG2 cells. AID 588856. HepG2 CAGA-GFP viability, ATP luminescence, 18 h. 0.76% of 410,000 active. Potency, µM (top dose mostly 46.1 µM), without a hit: at the top dose activity change, negative = cytotoxicity, most hits filed as cytotoxic; note: potency is the fitted concentration of half-maximal effect
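HepG2 CAGA-GFP cells (1000/well, DMEM with 1% FBS) received compound, then TGF-beta at 500 pg/mL final, and were incubated 18 hours at 37 degrees C. Viability was read by CellTiter-Glo luminescence. Media-only wells were set as complete cell-killing and DMSO as no toxicity.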
TGFb SMAD3 inh: blocks TGF-b signaling; Potency, µM (titrated, usually from 46.1 µM), for the others: at the highest dose activity, negative = inhibition, usual class: inhibitors; 1.2% of 410,000 active; HepG2 CAGA-GFP TGF-b/SMAD3 reporter, GFP fluorescence, 18 h; TGF-beta stimulated, 500 pg/mL final; note: potency is the fitted concentration of half-maximal effect; % is set by controls: 0 for no effect and ±100 for the full control effect; nearly all actives have a fitted effect of over 65% in size
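HEPG2 CAGA-GFP cells (1000/well, DMEM with 1% FBS) were pre-incubated 2 h at 37 degrees C, given compound by pin tool, then stimulated with TGF-beta at 500 pg/mL final for 18 h before per-cell GFP fluorescence imaging.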
TDP1 cell CPT: DT40-hTDP1 cell growth loss with CPT. chicken DT40 Tdp1-/-;hTDP1 cells + 20 nM CPT, ATP luminescence, 48 h. Potency, µM (highest dose often 46.2 µM), for inactives: top-dose activity change, negative = growth inhibition, hits mostly inhibitors. 12% of 420,000 active. AID 686979; note: potency is the fitted concentration of half-maximal effect; % is set by controls: 0 for no effect and ±100 for the full control effect; nearly all actives have a fitted effect of over 55% in size
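Cell growth measured by CellTiter-Glo luminescence after a minimum 48 h, 37 C compound exposure with 20 nM CPT in Tdp1-knockout DT40 cells stably expressing hTDP1, seeded 400/well; qHTS titration format.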
IL-1B inflam inh: blocks inflammasome-driven IL-1 beta release; 4.7% of 360,000 active; THP-1 LPS/ATP IL-1B secretion, AlphaLISA, 16 h; stronger effect = lower value; activity change, % at 57.5 µM; AID 743279; in the data active = activity change below about -50%; inconclusive = mostly about -30% to -49%; note: % is set by controls: 0 for no effect and ±100 for the full control effect
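Secreted IL-1B measured by AlphaLISA bead assay after 16 h compound exposure of THP-1 cells; compounds (final up to 57.5 uM) added 1 h before LPS (250 ng/mL) and ATP (1.25 mM) stimulation; lower signal means less secretion.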
* marks the source's active call; other numbers are inactive results; ? = inconclusive; nt = not tested or not shown; [ ] = dose if it differs, or a comment. Compounds with a hit are over-represented: about 19% of the library has one in this group of screens. Unless noted, calls come from the whole dose curve; as a rule, active = well fitted curve in the direction sought with a large enough effect; inconclusive = small, poorly fitted or top-dose-only effect, or another doubt; inactive = no such curve, though single readings can be large; an effect the other way counts as inactive or inconclusive.

SMILES	TDP1 cell noCPT	TDP1 inh	HepG2 tox	TGFb SMAD3 inh	TDP1 cell CPT	IL-1B inflam inh
CCCOc1ccc(C(=O)NNC(=S)NC(C)=O)cc1	3.3µM*	11%	-15%	-19%	2.6µM*	63
CC(=O)c1cccc(NC(=O)c2ccc3nc(C(C)C)oc3c2)c1	16µM*	2%	-16%	-18%	?	nt
COc1cccc(N2CCN(c3ccc4nnc(CCC(=O)Nc5ccc(OC)c(OC)c5)n4n3)CC2)c1	?	3%	13%	4%	?	4
CC(C)c1ccc(C2NC(=O)NC3=C2CCc2ccccc23)cc1 (stereo not given)	15µM*	-8%	-45%	?	13µM*	-6
O=C(c1cccc(S(=O)(=O)N2CCc3ccccc32)c1)N1CCN(c2ccccn2)CC1	23µM*	5%	-32%	-27%	?	-12
Cc1ccc(C(=O)Nc2cccc(-c3nc(CNC(=O)c4ccc5ccccc5n4)c(C)o3)c2)s1	16µM*	nt	nt	nt	?	nt
CCOC(=O)c1c(C)n(C)c2ccc(OCC(O)Cn3nc(C)c(Br)c3C)cc12 (stereo not given)	18µM*	3%	-12%	0%	21µM*	-6
COc1ccc(CC(=O)Nc2cccc(C(C)=O)c2)cc1S(=O)(=O)N1CCOCC1	4%	0%	-29%	-1%	-2%	10
COc1ccc(OC)c2c(=S)c3ccccc3[nH]c12	?	nt	nt	nt	24µM*	nt
COc1ccc(CNC(=O)CCC(=O)N2CC3CCCN3c3ccccc32)cc1 (stereo not given)	21µM*	6%	-33%	0%	12µM*	nt
CC(=O)Nc1ccc(N/C=C/C(=O)c2ccco2)cc1	-3%	-7%	16%	-7%	-16%	2
COc1ccc(CN(C(=O)CSc2nnc(-c3ccc(F)cc3)o2)c2ccc(F)cc2)cc1	21µM*	-1%	-13%	-20%	23µM*	-18
O=C(c1cccc(F)c1)N1CCC2(CC1)CCN(c1ccc(-c3ccccc3)cc1)CC2	1%	nt	nt	nt	9%	nt
CCOC(=O)c1[nH]c2ccc(OC)cc2c1NC(=O)CN1CCc2ccccc2C1	16µM*	9%	-35%	4%	26µM*	?
Cc1c(C(=O)NC2CCCc3ccccc32)oc2ccc(S(=O)(=O)N3CCCCC3)cc12 (stereo not given)	?	-1%	0%	-15%	0.26µM*	23
COc1cccc(/C=N/Nc2cc(N3CCOCC3)ncn2)c1O	6.5µM*	4%	-65%	?	5.8µM*	-90*
O=S(=O)(NCC(c1ccc2c(c1)OCO2)N1CCOCC1)c1ccc(F)cc1 (stereo not given)	-5%	12%	12%	11%	0%	-6
CC(C)Oc1cc(F)ccc1-c1cc(C(=O)NCc2ccccc2)[nH]n1	-32%	nt	-29%	-5%	-1%	-26
O=C(CNc1ccc(Br)cc1)c1ccccc1	0%	4%	-27%	26%	?	-23
CCCn1c(=O)c2ccccc2n2c(Sc3nnnn3-c3ccccc3)nnc12	23µM*	6%	-14%	-15%	?	-8
O=S(=O)(c1ccc2c(c1)OCCO2)N1CCN(CCc2ccccc2)CC1	-13%	3%	-16%	0%	-29%	nt
Cc1ccc(C(c2sc3nc(-c4ccco4)nn3c2O)N2CCN(c3ccc(F)cc3)CC2)cc1 (stereo not given)	-8%	0%	1%	11%	-1%	nt
COc1ccc(CCN2C(=O)N[C@@H](CCC(=O)O)C2=O)cc1	-9%	nt	-8%	1%	?	-8
CCOC(=O)C1=C(C)NC2=C(C(=O)CCC2)C1c1cccnc1 (stereo not given)	-6%	4%	7%	10%	-11%	3
O=C(Nc1cccc(NC(=O)c2ccccc2[N+](=O)[O-])n1)c1ccccc1[N+](=O)[O-]	9.2µM*	10%	1%	9%	6.5µM*	6
SMILES	TDP1 cell noCPT	TDP1 inh	HepG2 tox	TGFb SMAD3 inh	TDP1 cell CPT	IL-1B inflam inh
N#Cc1cccc(C(=O)C(=O)N2CCN(C(=O)OCc3ccccc3)CC2)c1	23µM*	nt	nt	nt	?	-7
CCN1c2ccccc2NC2C1C(C(C)=O)C(=O)N2c1ccc(Cl)cc1 (stereo not given)	16µM*	6%	-33%	45%	21µM*	31
COc1ccc(C(=O)OCC(=O)Nc2cc(S(=O)(=O)N3CCOCC3)ccc2N2CCCC2)cc1	-18%	3%	-1%	12%	3%	-64*
O=C(Cc1ccc(F)cc1)N1CCC(c2nc3c(nnn3Cc3ccc(Cl)cc3)c(=O)[nH]2)CC1	?	5%	-44%	?	?	nt
CC(=O)C[C@@H]1SC[C@H](c2ccccc2)N1S(=O)(=O)c1ccc(C)cc1	15µM*	nt	nt	nt	15µM*	-9
O=C(Nc1ccc([N+](=O)[O-])cc1)C(c1ccccc1)c1ccccc1	18µM*	nt	-46%	?	18µM*	-8
CCOc1cccc(C2c3c(-c4cc(C)ccc4O)n[nH]c3C(=O)N2Cc2ccco2)c1 (stereo not given)	?	14%	-105%	?	?	nt
CCOC(=O)[C@]12CCC=C1N(CCC1=CCCCC1)C(=O)[C@H](CC(=O)N1CCSCC1)C2	?	nt	nt	nt	18µM*	28
O=C(NNC(=O)C12CC3CC(CC(C3)C1)C2)c1ccccc1O	8.2µM*	-2%	-22%	?	8.2µM*	11
Cc1ccc(SC[C@H](C)CN2CC[C@H](C)CCC2=O)cc1	18µM*	nt	-27%	-30%	13µM*	22
O=C(CC(=O)N/N=C\c1ccccc1)NCCc1ccccc1	-1%	0%	-12%	0%	-5%	-6
COc1ccc(-c2noc(C3CCCN(S(=O)(=O)c4ccc(C)c(Cl)c4)C3)n2)cc1OC (stereo not given)	21µM*	0%	-2%	11%	?	2
Cc1cc(-n2c(C)cc(C(=O)COc3ccccc3[N+](=O)[O-])c2C)no1	23µM*	2%	-18%	-4%	16µM*	0
C[C@@H]1C(=O)O[C@H]2[C@@H](O)[C@@]34[C@H]5CC(C(C)(C)C)[C@]36[C@@H](OC(=O)[C@@H]6O)O[C@@]4(C(=O)O5)[C@@]12O (stereo not given in full)	-11%	12%[56.1 µM]	nt	nt	2%	nt
